# Measured values from PubChem BioAssay (EPA / NIEHS).
# Activity calls are given as the source filed them. How the source made its calls: active means hit-call score of the fitted dose curve at least 0.9, where 1 is the maximum; inactive means score below 0.9.
# Read-out: Plasminogen activator inhibitor-1 (PAI1), SERPINE1 (gene 5054)
# Assay: BSK_MyoF_PAI1: BioMAP Diversity Plus: MyoF Assay for Plasminogen activator inhibitor-1 (PAI1) Biomarker Activity (AID 2284256);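 on outcome: PAI-1 protein level measured by ELISA in fibroblast cultures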
# Conditions: primary human lung fibroblasts
# Procedure, shortened: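 In this multiplexed primary-cell system, fibroblasts from human lung received compound for 24 h before ELISA detection of PAI-1; overt toxicity was checked by SRB (0.1%, TCA-fixed, 560 nm) in parallel wells.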
Structure (SMILES),AC50,outcome
CCCCCCCCCCCCCCCCCC[N+](C)(C)Cc1ccccc1,2.91 µM (active),–
O=C(NO)c1ccccc1,–,inactive
COC1=CC(=O)C[C@@H](C)[C@]12Oc1c(Cl)c(OC)cc(OC)c1C2=O,–,inactive
CC1=NN(c2ccccc2)C(=O)C1,–,inactive
C=CC(C)(CCC=C(C)C)OC(C)=O (stereo unspecified),–,inactive
COc1cccc(O)c1,–,inactive
CC(C)(C)c1ccc(O)c(O)c1,33.3 µM (active),–
CC[N+](CC)(CC)Cc1ccccc1,–,inactive
C=COC(=O)C(C)(C)CCCCCC,34 µM (active),–
O=C1c2ccc(O)c(O)c2C(=O)c2c(O)ccc(O)c21,–,inactive
CCOC(=O)CN[C@@H](C(=O)N1CC[C@H]1C(=O)NCc1ccc(/C(N)=N/O)cc1)C1CCCCC1,–,inactive
Cc1ccc(N=Nc2c(O)ccc3ccccc23)c(C)c1,–,inactive
CN(C)c1ccc(C(=C2C=CC(=[N+](C)C)C=C2)c2ccccc2)cc1,0.675 µM (active),–
NC(=NCCCCCCN=C(N)/N=C(\N)Nc1ccc(Cl)cc1)/N=C(\N)Nc1ccc(Cl)cc1,4.43 µM (active),–
OCCN1CN(CCO)CN(CCO)C1,–,inactive
Cc1ccc(C(=O)c2ccccc2)cc1,–,inactive
Clc1ccc(Nc2nnc(Cc3ccncc3)c3ccccc23)cc1,–,inactive
Cc1cccc2c1ccc1ccccc12,–,inactive
COc1cc(OC)nc(NC(=O)NS(=O)(=O)Nc2ccccc2C(=O)N(C)C)n1,–,inactive
C=CC(=C)CC/C=C(\C)CCC=C(C)C,–,inactive
C[C@]12CC[C@@H]3c4ccc(O)cc4CC[C@H]3[C@@H]1C[C@@H](O)[C@@H]2O,–,inactive
